From PubChem BioAssay
In the library only some 2.5% were active in any assay of this set; here they are far more common.
POLK inh: DNA polymerase kappa (human) inhibition; purified Pol kappa, fluorescent DNA synthesis assay, 10 min; 0.53% of 400,000 active; AID 588579; Q9UBT6; Potency, µM (top dose mostly 107 µM), without a hit: top-dose activity, negative = inhibition, hits mostly inhibitors; also: % is scaled to controls: 0 for no effect and ±100 for the full control effect
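First, compounds were pin-transferred onto 10 nM Pol kappa. After 15 min at room temperature, substrate was added to 50 nM final. Fluorescence was then measured kinetically at 0 and 10 min.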
L3MBTL1 block: L3MBTL1 (human) inhibition; Q9Y468; AlphaScreen L3MBTL1–H3K9me1 peptide binding; Potency, µM (highest dose often 57.1 µM), for the others: top-dose activity, negative = inhibition, actives largely listed as inhibitors; 0.66% of 230,000 active; also: % is scaled to controls: 0 for no effect and ±100 for the full control effect; nearly all actives have a fitted effect of over 60% in size
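First, the protein-peptide complex forms for 30 min at room temperature (L3MBTL1 50 nM, biotinylated H3K9me1 peptide 75 nM). Next, compounds are pin-transferred and incubated 30 min. Finally, AlphaScreen beads are added and read after 30 min.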
WRN helicase inh-1: blocks human WRN helicase | Q14191 | WRN helicase unwinding, fluorescent forked duplex, kinetic | Potency, µM (series often up to 114 µM), for inactives: top-dose activity change, negative = inhibition, usual class: inhibitors | 0.46% of 360,000 active | AID 651768; also: % is scaled to controls: 0 for no effect and ±100 for the full control effect; nearly all actives have a fitted effect of over 55% in size
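Kinetic fluorescence helicase assay: unwinding of a quenched forked DNA duplex (100 nM final) with 2 mM ATP final raises red fluorescence (525/598 nm). Compounds sat 15 min at room temperature with 20 nM WRN beforehand.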
POLB inh: inhibitors of human DNA polymerase beta; P06746; AID 485314; 1.3% of 340,000 active; Potency, µM (series often up to 114 µM), without a hit: at the top dose activity change, negative = inhibition, hits mostly inhibitors; Pol beta primer extension/strand displacement, fluorescence kinetic; also: % is scaled to controls: 0 for no effect and ±100 for the full control effect
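Values derive from four-parameter Hill fits of normalized kinetic data: reads at 0 and 10 min following addition of 50 nM substrate to 10 nM Pol beta preincubated 15 min with compound.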
Pol eta inh: blocks human DNA polymerase eta activity | Q9Y253 | recombinant Pol eta, fluorescent DNA replication assay | Potency, µM (highest dose often 114 µM), without a hit: at the top dose activity change, negative = inhibition, most hits filed as inhibitors | 1.2% of 390,000 active | AID 588591; also: % is scaled to controls: 0 for no effect and ±100 for the full control effect
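Pol eta at 10 nM preincubated with compounds 15 min at room temperature; reaction started with fluorescent substrate (50 nM final) and read kinetically at 0 and 10 min.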
Pol iota inh: inhibitors of human DNA polymerase iota; 1% of 390,000 active; Q9UNA4; Potency, µM (highest dose often 115 µM), inactives show top-dose activity, negative = inhibition, usual class: inhibitors; Pol iota fluorescent replication assay, 10 min
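Pol iota at 10 nM preincubated 15 min with compounds at room temperature; reaction started with fluorescent substrate, 50 nM final. Fluorescence read kinetically at 0 and 10 min; buffer-only wells as negative control.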
WRN helicase inh-2: confirmation of human WRN helicase inhibitors; WRN helicase DNA unwinding, fluorescence kinetic; AID 720497; Potency, µM (titrated, usually from 57.1 µM), for inactives: at the highest dose activity, negative = inhibition, actives largely listed as inhibitors; 63% of 610 active; shares compounds with WRN helicase inh-1; also: nearly all actives have a fitted effect of over 65% in size
TO DNA binding: counter-screen for WRN helicase inhibitors: DNA binding. shares compounds with WRN helicase inh-1. thiazole orange DNA binding displacement, fluorescence. Potency, µM (titrated, usually from 57.1 µM), for inactives: at the top dose activity change, negative = inhibition, actives largely listed as inhibitors. 10% of 610 active;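 also: drop in dye fluorescence marks compound binding to DNA; % is scaled to controls: 0 for no effect and ±100 for the full control effect; nearly all actives have a fitted effect of over 60% in size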
BLM counter: blocks human BLM helicase in WRN counterscreen | Potency, µM (highest dose often 57.1 µM), inactives show top-dose activity change, negative = inhibition, usual class: inhibitors | 60% of 610 active | shares compounds with WRN helicase inh-1 | Recombinant BLM helicase DNA unwinding, red fluorescence; also: nearly all actives have a fitted effect of over 60% in size
Active calls of the source: *; ? = inconclusive; . = no result given; [ ] = another dose, or the depositor's remark. Calls follow the shape of the dose curve; as a rule, active = well fitted curve in the direction sought with a large enough effect; inconclusive = small, poorly fitted or top-dose-only effect, or another doubt; inactive = no such curve, though single readings can be large; an effect the other way counts as inactive or inconclusive. Potency is read from the fitted curve at half-maximal effect.

SMILES | POLK inh | L3MBTL1 block | WRN helicase inh-1 | POLB inh | Pol eta inh | Pol iota inh | WRN helicase inh-2 | TO DNA binding | BLM counter
O=C(CN1CCN(c2ccccc2)CC1)Nc1ccc(Oc2ccccc2)cc1 | 0% | . | -1% | 1% | -13% | 14% | . | . | .
O=C(NN1C(=O)/C(=C/c2cccs2)SC1=S)c1cccnc1 | -35% | -6% | -10% | -21% | 8% | -10% | . | . | .
CCc1ccc2c(c1)C(NC(C)=O)C(=O)N2CCN1CCOCC1 (stereo not given) | -5% | . | 45µM* | 8% | ? | 2.2µM* | ? | -5% | 19µM*
CC(Oc1ccccc1)C(=O)Nc1ccc(S(=O)(=O)N2CCN(C)CC2)cc1 (stereo not given) | -1% | -10% | 9% | . | -14% | 9% | . | . | .
O=C(/C=C/c1ccc(O)cc1)c1ccccc1 | 5% | -1% | 6% | 5% | -10% | -17% | . | . | .
Cc1oc2cc3oc(=O)c(CCC(=O)NCCCC(=O)O)c(C)c3cc2c1C | -8% | . | -7% | -1% | -15% | ? | . | . | .
CCCCn1c(=S)[nH]c2c(=O)n(C)c(=O)n(C)c21 | . | . | 2% | . | 1% | . | . | . | .
N#Cc1c([N+](=O)[O-])cc([N+](=O)[O-])cc1S(=O)(=O)Cc1ccccc1 | -9% | -10% | 11µM* | . | ? | ? | -24% | ? | -24%
CCOc1ncccc1C(=O)NNC(=O)c1cccc(S(=O)(=O)Nc2ccc(OC)cc2)c1 | -3% | . | ? | -27% | -11% | 4% | -23% | -8% | -14%
COCCn1c(N)c(N(Cc2ccccc2)C(=O)CN2C(=O)NC(C)(c3ccccc3)C2=O)c(=O)[nH]c1=O (stereo not given) | -15% | . | -13% | 4% | -21% | 5% | . | . | .
COC(=O)[C@@]12C[C@@H](CC(=O)NCCCN3CCCC3=O)C(=O)N(Cc3cccc4ccccc34)C1=CCC(C)(C)C2 | . | . | -3% | . | . | . | . | . | .
CCOc1cc(/C=C2\C(=O)ON=C2C)ccc1OCc1ccccc1 | 3% | 2% | ? | -19% | ? | 15% | ? | 0% | -12%
CC(Oc1ccccc1Cl)C(=O)Nc1ccc(S(=O)(=O)N2CCN(C)CC2)cc1 (stereo not given) | -3% | . | 32µM* | . | 5% | ? | -20% | -7% | -29%
O=C(Nc1cccc(C(F)(F)F)c1)Nc1nnc(N2CCCCC2)s1 | 10% | . | . | 17% | -11% | 15% | . | . | .
CC1CCCN(Cc2c(O)ccc3c2O/C(=C\c2ccco2)C3=O)C1 (stereo not given) | 35µM* | -24% | 35µM* | 13µM* | 45µM* | 1.6µM* | -9% | 331% | -27%
Cc1nnc(Sc2cc(NCCCO)c([N+](=O)[O-])c3nonc23)s1 | -20% | -20% | 22µM* | -17% | 79µM* | 13µM* | ? | -13% | ?
CN(C)CCCNc1cc(N2CCN(C3CCCCC3)CC2)c2noc3c2c1C(=O)c1ccccc1-3 | -20% | . | . | -22% | ? | 41% | 24µM* | 213% | 43µM*
COCCn1cnc2c(c1=O)c1nc3ccccc3nc1n2/N=C/c1ccco1 | 9% | 7% | 6% | 26% | 34% | 12% | . | . | .
CC[n+]1c(/C=C/C=C/N(C(C)=O)c2ccccc2)sc2cc(OC)ccc21 | 35µM* | -1% | ? | 16µM* | ? | ? | 24µM* | 426% | 22µM*
O=C(Nc1cc(SCC(O)CO)cc([N+](=O)[O-])c1)c1ccc(-n2cnnn2)cc1 (stereo not given) | -29% | 9% | ? | ? | -16% | ? | ? | -27% | ?
CN1CCN(C(=S)C(=O)Nc2ccc(Br)cc2)CC1 | 0% | -6% | 45µM* | -5% | -12% | 71% | 3% | -4% | -25%
CCOC(=O)c1c(-c2ccc(F)cc2)csc1NC(=O)CN1C(=O)NC2(CCCCC2C)C1=O (stereo not given) | ? | -10% | ? | ? | ? | ? | -7% | -5% | -12%
CCN(CC)S(=O)(=O)c1cccc(NC(=O)COC(=O)C2=COCCO2)c1 | -19% | -4% | 7% | . | -24% | -9% | . | . | .
C#CCOc1ccc(/C=C2/C(=O)ON=C2C)cc1Br | 2% | . | ? | ? | -30% | 54% | -20% | -7% | ?
O=C(O)c1ccc2c(c1)ncn2-c1ccc(F)c(F)c1 | -11% | . | . | 10% | 2% | 6% | . | . | .
SMILES | POLK inh | L3MBTL1 block | WRN helicase inh-1 | POLB inh | Pol eta inh | Pol iota inh | WRN helicase inh-2 | TO DNA binding | BLM counter
O=C(Nc1ccccc1)c1nnsc1S(=O)c1ccc(Cl)cc1 (stereo not given) | -9% | 0% | 22µM* | 1% | 9% | ? | -20% | 84% | -22%
O=c1cc(-c2ccc(O)cc2)oc2cc(O)c([C@@H]3O[C@H](CO)[C@@H](O)[C@H](O)[C@H]3O)c(O)c12 | -10% | 0% | -8% | . | 9% | 2% | . | . | .
C=CCOc1ccc(C[C@H](N)C(=O)NC[C@H]2O[C@@H](n3ccc(N)nc3=O)[C@H](O)[C@@H]2O)cc1 | . | . | 4% | . | -23% | . | . | . | .
CN(CC(=O)Nc1cccc(F)c1)C(=O)CCc1nc2cc(S(=O)(=O)N3CCOCC3)ccc2n1C | -5% | -5% | -3% | . | -9% | 51% | . | . | .
OC(c1ccccc1)c1nc(-c2ccc3c(c2)OCO3)cs1 (stereo not given) | . | . | 1% | . | . | . | . | . | .
CCCN1C(=O)C(NC(C)=O)c2ccccc21 (stereo not given) | -17% | . | 3% | -25% | -6% | 14% | . | . | .
Cc1ccc2c(c1)C(=O)OC(C(=O)Nc1ccccc1C(=O)O)C2 (stereo not given) | -2%[60.1 µM] | . | . | 9% | -11% | 2% | . | . | .
Oc1ccc(Nc2ccc3ccccc3c2)cc1 | -32% | . | ? | . | -14% | ? | -23% | ? | ?
Cc1ccc(S(=O)(=O)C(CNC(=O)Cc2ccc(Cl)cc2)c2cccs2)cc1 (stereo not given) | -24%[60.1 µM] | . | . | 41% | -14% | -6% | . | . | .
O=C(CSc1nc2cc(C(F)(F)F)ccc2n1Cc1ccccc1)NC1CCS(=O)(=O)C1 (stereo not given) | -14% | 1% | -2% | 13% | -23% | 6% | . | . | .
COc1cc(/C=N/N=C2/SCC(=O)N2c2ccc(O)cc2)ccc1O | -8% | . | 79µM* | 1% | -2% | 81% | -8% | 32% | -14%
